# VCAM1 pot: potentiators of TNFa-induced VCAM1 expression, primary screen, imaging, HUVEC, TNFa stimulus, immunofluorescence; 93,000 compounds, 0.19% hits; activation, % at 2 µM; HUVEC TNFa-stimulated VCAM-1 immunofluorescence, high-content imaging; scaled per plate to unstimulated/TNFa-only wells; AID 808, 2007;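 active = activation above the screen mean plus 3 SD, with well images confirming the hit on visual review, cut at about 28% in these data, passing the limit was not always enough; inconclusive = activation above that limit but images do not confirm it; inactive = activation not above that limit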;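 note: signal is the number of cytoplasmic VCAM-1 stained grains per positive cell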
# VCAM1 pot confirm: potentiators of TNFa-induced VCAM1 expression, confirmation, imaging, HUVEC, triplicate retest; HUVEC TNFa-stimulated VCAM-1 immunofluorescence imaging; 230 tested, under 10 active; activation, % at 2 µM; AID 1034, 2008; shares compounds with VCAM1 pot;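 active = activation above 30% in triplicate retests at 2 µM, then confirmed by visual review of the well images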;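 note: scaled per plate between unstimulated and TNFa-stimulated DMSO control wells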
# Active calls of the source: *; ? = inconclusive. Many of the other results were omitted from the sample, so hits are more common in it than they were.
SMILES,VCAM1 pot,others
C=CCc1c(C)nc(SC)nc1Nc1ccc(C)cc1,0,
CCc1ccccc1NC(=O)c1nnn(CC(=O)Nc2cccc(C)c2C)c1N,-4,
S=c1[nH]nc(COc2ccc3c(c2)OCO3)n1-c1ccccc1,-97,
COC(=O)c1ccc(CNC(=O)CSc2nc3sc(C)c(C)c3c(=O)n2C)o1,-26,
CC(C)CCNC(=O)CSc1nnc(-c2ccc(S(=O)(=O)N3CCCC3)cc2)n1C,7,
Cc1ccc(CNC(=O)CS(=O)CC(=O)O)cc1 (stereo not drawn),8,
COc1ccc(C(=O)c2ccc(N(C)C)cc2)c2ccccc12,-60,
O=C(CN1C(=O)c2cccnc2C1=O)c1ccccc1,8,
CC(C)(C)NC(=O)NC(=O)COC(=O)c1cc(=O)[nH]c2ccccc12,-8,
COC(=O)c1ccc(C(=O)OC)c(NC(=O)CSCc2ccc(Br)cc2)c1,-8,
O=c1c2cnn(-c3ccccc3)c2ncn1/N=C/c1ccncc1,0,
CCCCCOC(=O)C1[C@H]2C(=O)N(CCCOC)C[C@]23C=C[C@H]1O3 (stereo partly drawn),-10,
O=C(COC(=O)c1cnccn1)Nc1ccc2c(c1)OCO2,2,
COc1ccc(N2C(=O)CC(N3CCN(S(=O)(=O)c4c(F)cccc4F)CC3)C2=O)cc1OC (stereo not drawn),57*,VCAM1 pot confirm=-15
CC(=O)Nc1sc2c(c1CN1CCN(c3ccc(F)cc3)CC1)CCCC2,-5,
COc1ccc(OC)c2c(C)cc(N3CCN(C(=O)c4ccc(F)cc4)CC3)nc12,18,
CC(C(=O)NCC1CCCO1)N(C(=O)c1snc(C(N)=O)c1N)c1ccccc1 (stereo not drawn),40*,VCAM1 pot confirm=-14
O=C(CCNS(=O)(=O)c1ccc(Cl)cc1)N1CCC2(O)CCCCC2C1 (stereo not drawn),-3,
Cc1ccc(CNC(=O)CSc2ncccn2)cc1,10,
CC(Nc1cc(=O)n(C)c(=O)[nH]1)c1ccccc1 (stereo not drawn),-9,
COC(=O)c1cc(C#N)c(Oc2ccc(F)cc2)nc1C,-8,
CC(C)CC(=O)NCc1ccc(F)cc1,-5,
Cc1cccc(Oc2ccc(C(=O)NC3CCSC3=O)cn2)c1C (stereo not drawn),12,
c1ccc(CSc2nnc(-c3ccncc3)o2)cc1,58*,VCAM1 pot confirm=-13
CN=C1S/C(=C\c2ccc(N3CCOCC3)c(F)c2)C(=O)N1C,3,
SMILES,VCAM1 pot,others
CN(C)CC(C)(C)CNS(=O)(=O)c1ccc(Cl)c(Cl)c1,5,
Nc1sccc1C(=O)c1ccccc1,66*,VCAM1 pot confirm=-8
O=C(Nc1ccc2oc(-c3ccccc3)nc2c1)c1ccc2c(c1)OCCO2,30*,VCAM1 pot confirm=-10
COc1ccccc1C(=O)NCc1ccccc1,22,
COc1ccc(Br)cc1CN1CCCCCCC1,-32,
OCCN(Cc1ccccc1)Cc1ccc(C(F)(F)F)cc1,-10,
Nc1cc(-c2ccccc2)nn1Cc1ccc(Cl)cc1,-1,
O=S(=O)(Nc1ccc(Cc2ccncc2)cc1)c1ccc(Br)cc1,6,
CC(=O)/C(=N/Nc1cccc(C)c1)N1CCOCC1,1,
N#CC(/C(=N/S(=O)(=O)c1cccs1)c1ccccc1)c1nc2ccccc2[nH]1 (stereo not drawn),-5,
Cc1ccc(OC(=O)NC2CCS(=O)(=O)C2)cc1C (stereo not drawn),-12,
CCc1cccc(OCCCCN(CC)CC)c1,10,
COc1ccc(OC)c(/C=C/C(=O)c2ccc(Cl)cc2)c1,-8,
COc1ccc(S(=O)(=O)N(C)CC(=O)N2CCN(c3ccc(F)cc3)CC2)cc1OC,4,
N#Cc1cc(Oc2ccccc2)c(-n2nnc3ccccc32)cc1C#N,27,
c1ccc(-c2nnc(CSc3nncs3)o2)cc1,-93,
CN(CC(=O)N1CCN(c2ccccc2)CC1)S(=O)(=O)c1cnc[nH]1,-4,
O=C(CSc1nc2ccccc2[nH]1)Nc1cc(C(F)(F)F)ccc1N1CCOCC1,-3,
CCOC(=O)CSc1nc(-c2ccccc2)nc2c1oc1ccccc12,-4,
CC(C)(C)NC(=O)C(c1ccccc1)N(C(=O)C1CSC(=O)C1)c1ccccc1 (stereo not drawn),-2,
COc1ccccc1-n1cnc2cc(NS(=O)(=O)c3ccc(Br)cc3)ccc21,0,
CCCSc1nnc(-c2cnn(-c3ccccc3)c2-n2cccc2)n1C,36*,VCAM1 pot confirm=-3
COc1ccc(-c2cc(O)cc(O)c2)cc1,-1,
CN1CCN(S(=O)(=O)c2ccc(Sc3nnc(-c4cccs4)n3-c3ccccc3)nc2)CC1,59*,VCAM1 pot confirm=-6
CNc1nc(Oc2ccc(=O)n(C)n2)nc(N2CCOCC2)n1,9,
SMILES,VCAM1 pot,others
Cc1ccc(Cn2nnc3c(=O)n(CC(=O)N4CCN(c5ccccc5)CC4)cnc32)cc1,18,
COCCNC(=O)C(c1ccc(C)o1)N(C(=O)c1snc(C(N)=O)c1N)c1cc(C)cc(C)c1 (stereo not drawn),-8,
CCOC(=O)c1ccc(NC(=O)C(C)N2C(=O)c3ccccc3C2=O)cc1 (stereo not drawn),5,
Cc1cc(S(=O)(=O)N2CCCC2)ccc1OCC(=O)NCc1ccco1,8,
O=c1cc(C(Cl)(Cl)Cl)oc2c1ccc1ccccc12,-80,
CC(=O)Nc1c(C(=O)N2CCCCCC2)cnn1-c1ccccc1Cl,-12,
COc1ccc(OC)c(-n2c(C)ccc2-c2ccc(S(C)(=O)=O)cc2)c1,-4,
N#Cc1cnn(-c2ccccc2)c1N,-10,
O=C(Nc1cnn(C23CC4CC(CC(C4)C2)C3)c1)c1cnn2c(C(F)(F)F)cc(-c3ccco3)nc12,-8,
COc1cccc(CNC(=O)c2ccc(S(=O)(=O)N3CCCC3)cc2)c1,80*,VCAM1 pot confirm=-17
CCCCNC(=O)CSc1nc2ccccc2c(=O)n1Cc1ccc2c(c1)OCO2,0,
Brc1ccc(-c2nc(N/N=C/c3cccnc3)c3ccccc3n2)cc1,-41,
CC(=O)c1cccc(NC(=O)c2ccc(S(=O)(=O)N3CCCCC3)cc2)c1,3,
CC(C)C(OC(=O)c1ccco1)C(=O)NCc1ccccc1 (stereo not drawn),-18,
CN(C)S(=O)(=O)N(CCN1CCOCC1)Cc1ccccc1F,45*,VCAM1 pot confirm=-8
O=C(Nc1ccc(N2CCOCC2)c(Cl)c1)c1cccnc1,56*,VCAM1 pot confirm=-12
Cc1cc(C(F)(F)F)nn1CC(=O)Nc1ccc(Br)c2cccnc12,-6,
CCCCCCNC(=O)CC(c1ccccc1)c1cc(Br)ccc1O (stereo not drawn),10,
O=C(N/N=C/C(Br)=C/c1ccccc1)c1n[nH]c2c1CCC2,-91,
C1CSC2(N1)C1CC3CC2CC(C1)C31NCCS1 (stereo not drawn),-9,
COc1nn(C(C)C(=O)N2N=C(C(F)F)CC2(O)C(F)F)cc1[N+](=O)[O-] (stereo not drawn),6,
COCCSc1nnc(NC(=O)CSCc2ccccc2)s1,20,
CN(c1ccccc1C(=O)NCc1ccccn1)S(C)(=O)=O,6,
CCC1=NC(c2ccccc2Cl)N(O)C1(C)C (stereo not drawn),-59,
CCCCS(=O)CC(O)COCC (stereo not drawn),-25,
Nc1nnc(SCCOc2ccc(Br)cc2)s1,2,
Cc1[nH]n(-c2ccc([N+](=O)[O-])cc2)c(=O)c1N=Nc1nc2ccccc2s1,-52,
CCOC(=O)c1ccc(-n2c(=S)sc3c(=O)[nH]c(C)nc32)cc1,-87,
